Assay [1] in a line: CCTE_Harrill_HTTr_Apoptosis_MCF7: CCTE's 6-hour Apoptosis Assessment for the High-Throughput Transcriptomics (HTTr) Platform, in MCF-7 cells cultured in DMEM + 10% fetal bovine serum, Harrill Lab (AID 2284011). Put shortly: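 Cells are dosed with test chemicals at eight concentrations and imaged 6 hours later for caspase-3/7 activity using a green fluorogenic detection reagent. Activity is fitted in both directions against DMSO controls.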

Assay [2] is described as follows: CCTE_Harrill_HTTr_CellCount_MCF7: CCTE's Cell Proliferation Assessment for the High-Throughput Transcriptomics (HTTr) Platform, Harrill Lab (AID 2284012; active means hit-call score of the fitted dose curve at least 0.9, where 1 is the maximum;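 further: cells exposed to compound for six hours; intended direction is loss of nuclei count meaning fewer cells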). The essentials: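 Cell count served as viability reporter: loss of Hoechst-stained nuclei, counted by high content imaging, marks decreased growth or survival. Exposure was 6 h in MCF-7 cells across eight concentrations, with DMSO as baseline.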

The values below come from PubChem BioAssay (EPA / NIEHS).

Several values for one entry are separate records, joined by “and”; a condition that tells them apart may be missing. Equal entries are not always repeated. Inconclusive results are not listed. Activity calls are given as the source filed them. How the source made its calls, unless noted: active means hit-call score of the fitted dose curve at least 0.9, where 1 is the maximum; inactive means score below 0.9.

Broadly, the AC50 is the midpoint of the concentration-response curve, whichever way the signal moves.

Regarding `O=S(=O)(O)c1ccc(Cl)cc1`, the outcome in assay [1] was inactive.

In the case of `CCOC(=O)C1CC(=O)C(=C(O)C2CC2)C(=O)C1` (stereo not given), in assay [1], the outcome was inactive.

With `CN(N=O)C(=O)N[C@@H]1[C@@H](O)[C@H](O)[C@@H](CO)O[C@@H]1O`, the result in assay [1] and in assay [2] was inactive.

Take `CC(=O)CCC(C)C`: the outcome in assay [1] and in assay [2] was inactive.

Regarding `CN(C)C(C)(C)CO`, the result in assay [1] and in assay [2] was inactive.

On to `CCCCCCCCCCCCCCCCC`, for which, in assay [1], the outcome was inactive.

For the compound `CCc1ccc(C)nc1`, the outcome in assay [1] and in assay [2] was inactive.

Turning to `CCCCCCCCn1sc(Cl)c(Cl)c1=O`, the result in assay [1] and in assay [2] was inactive.

As to `CC(C)(C)c1cc(CCC(=O)OCC(COC(=O)CCc2cc(C(C)(C)C)c(O)c(C(C)(C)C)c2)(COC(=O)CCc2cc(C(C)(C)C)c(O)c(C(C)(C)C)c2)COC(=O)CCc2cc(C(C)(C)C)c(O)c(C(C)(C)C)c2)cc(C(C)(C)C)c1O`, the outcome in assay [1] and in assay [2] was inactive.

Consider `CSc1ccc(Cl)cc1`, for which the outcome in assay [1] was inactive.

As to `O=C(c1ccccc1)c1ccc(O)cc1O`, the outcome in assay [1] was inactive.

As to `Cc1cnccn1`, the outcome in assay [1] and in assay [2] was inactive.

For the compound `C[C@]12CC[C@H]3C(=CCc4cc(O)ccc43)[C@@H]1CCC2=O`, the outcome in assay [1] and in assay [2] was inactive.

Regarding `CCN=c1cc2oc3cc(NCC)c(C)cc3c(-c3ccccc3C(=O)OCC)c-2cc1C`, the AC50 in assay [1] was 96.9 nM (active) and 51.2 nM (active). In assay [2], the outcome was inactive.

For `CCCCCCCCCc1ccc(OCCO)cc1`, the outcome in assay [1] and in assay [2] was inactive.

`Cc1cc(=O)[nH]c(C(C)C)n1`: the result in assay [1] and in assay [2] was inactive.

Regarding `Brc1ccccn1`, the outcome in assay [1] and in assay [2] was inactive.

For the compound `CCCCCCCCCCCCC[N+](C)(C)Cc1ccccc1`, the outcome in assay [1] and in assay [2] was inactive.

Take `CC1CCCCC1`: the outcome in assay [1] and in assay [2] was inactive.

`CSc1ccc(O)cc1C`: the result in assay [1] and in assay [2] was inactive.
